# Test results from paper PMC7819943, “Rice protein-binding microarrays: a tool to detect cis-acting elements near promoter regions in rice”.
# In all, about 68,000 sequences were measured (“fluorescence intensity (a.u.)”: median about 9,100, highest 2% from about 16,000 on). What follows is part of a selection rich in the highest values, with near analogues and random picks from the rest.
# Target: OsWRKY34 (Oryza sativa, UniProt Q0JBA9 1-250)
# Experiment: protein-binding microarray (RPBM); PBS, 2% BSA, 51.3 ng/ul salmon testes DNA, 50 uM zinc acetate, 200 nM TF, 25 C, 1 h; high values mean tight binding
# Settings: protein: recombinant; tags: N-terminal polyhistidine and DsRed monomer fusion (pET32a); label: CyDye5-dUTP incorporated in the synthesized complementary strand; 3' TTTTT single-stranded linker to array surface; dsDNA, one strand shown
# Summary of the method: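 In PBS with 2% BSA, salmon testes DNA and 50 µM zinc acetate, 200 nM protein was incubated on a custom Agilent array at 25 °C for 1 h and then washed off. The array had been made double-stranded by primer extension with Cy5-dUTP and blocked with 2% BSA. The proteins were transcription factors fused N-terminally to polyhistidine and DsRed, expressed in E. coli BL21-CodonPlus and purified on Ni–NTA. The binding signal is per-feature fluorescence intensity (arbitrary units) from an Axon 4000B scanner.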
# Sequence of OsWRKY34 (Q0JBA9 entry or part of it): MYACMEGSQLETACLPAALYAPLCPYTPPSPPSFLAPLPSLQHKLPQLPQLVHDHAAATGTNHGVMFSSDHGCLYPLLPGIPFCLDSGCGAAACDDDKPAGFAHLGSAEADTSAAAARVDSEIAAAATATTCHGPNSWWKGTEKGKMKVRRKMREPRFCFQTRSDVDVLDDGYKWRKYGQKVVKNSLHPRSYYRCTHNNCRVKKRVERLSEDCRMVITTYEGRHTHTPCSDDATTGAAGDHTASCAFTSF
row,Sequence,binding signal
1,GAGGTGGCTTTGGCGGCGGAGTGGGAGGCGGTGGTGGTGGCGGAGTCACCTAGTGCAG,10000 fluorescence intensity (a.u.)
2,ATTTCGGATTTGTATGTATTGTGTTTTTTTAAAAAAAATTCGGAGTCACCTAGTGCAG,9880 fluorescence intensity (a.u.)
3,CTCGCCGCCGGCCTCCTCCACCACCACCGACGACTCCGACCGGAGTCACCTAGTGCAG,8430 fluorescence intensity (a.u.)
4,CTACTATCATATTTTTTAATAGATGACTCCGTTGACTTTTCGGAGTCACCTAGTGCAG,16800 fluorescence intensity (a.u.)
5,ACTCCCTCCGTTTCACAATGTAAGTCATTCTAGCATTTCCCGGAGTCACCTAGTGCAG,9500 fluorescence intensity (a.u.)
6,CAAACCTGTGTACTTTCTACGTGTTTTTTCTATGTTTCCGCGGAGTCACCTAGTGCAG,12100 fluorescence intensity (a.u.)
7,AGATTATTTTGCTCGATTTTGAATTTTTCATGCATCCGTCCGGAGTCACCTAGTGCAG,9150 fluorescence intensity (a.u.)
8,TAACGATTTTTTTTTTGGGAGGGTGGGGATTTTTTTTTTCCGGAGTCACCTAGTGCAG,24100 fluorescence intensity (a.u.)
9,CCTTAATGCTCGAGATATACTAATACTACTCCCTTTGTTTCGGAGTCACCTAGTGCAG,10400 fluorescence intensity (a.u.)
10,AATCGTTTTCTTTCTTGTCTTCAAACTTATTTTCCCGTTTCGGAGTCACCTAGTGCAG,9600 fluorescence intensity (a.u.)
11,GGGGTTTATTATTTTCCCGGGTTAAATTGCCACGTAAGCACGGAGTCACCTAGTGCAG,10100 fluorescence intensity (a.u.)
12,CGCCCAAGCTAGCTAGTGGCCATTATCCCATGGATATTTCCGGAGTCACCTAGTGCAG,8280 fluorescence intensity (a.u.)
13,GTTGCTGTTTTTGATGGTCGTTGAGACAGATAGTTTGGTACGGAGTCACCTAGTGCAG,8360 fluorescence intensity (a.u.)
14,CCATGCTCGCGGCGTTTACTTTCCTCACTATTTTTTAGATCGGAGTCACCTAGTGCAG,9410 fluorescence intensity (a.u.)
15,AGGTGAGGTGGAGGAGGAGGAGGAGGAGGAGATCGGGATGCGGAGTCACCTAGTGCAG,8790 fluorescence intensity (a.u.)
16,GGCTTTTATGGGGCGGGCTTTCTTTGGTCAATGGTCACTACGGAGTCACCTAGTGCAG,32200 fluorescence intensity (a.u.)
17,CCGCCCTTAGACAGGCCCCGCCTCCGCCTCCGCGCCCACCCGGAGTCACCTAGTGCAG,27800 fluorescence intensity (a.u.)
18,CTCGCTAGCCCTCTGAACCTTGCAGTTTGTTGTTTGCACCCGGAGTCACCTAGTGCAG,13600 fluorescence intensity (a.u.)
19,GGCGAGGCGAATGTGATGGGCTAAGTTTTGTCGTTGGCAACGGAGTCACCTAGTGCAG,8210 fluorescence intensity (a.u.)
20,ACGATCAGTGTCATCACAGGGCGGCGGGGTTCCTATCCATCGGAGTCACCTAGTGCAG,13200 fluorescence intensity (a.u.)
21,TTCGTTTTGACTTTTTTCTTAGTAAAACTTTTATGTTTGACGGAGTCACCTAGTGCAG,11600 fluorescence intensity (a.u.)
22,GCATGGAGGCGTTTCATCAAACACCTTGCGCCTGCGGGAGCGGAGTCACCTAGTGCAG,8030 fluorescence intensity (a.u.)
23,TTAACCACAGTGCCGTTCTCTAGCCACCATCTCAGCAGCACGGAGTCACCTAGTGCAG,8220 fluorescence intensity (a.u.)
24,CTCCGGTGGGTCGGGTCTGGGCGGGGTGCGCGTGGGGATGCGGAGTCACCTAGTGCAG,18200 fluorescence intensity (a.u.)
25,GTCAAACATGTGCTAAAAAGTCAACAGTGTCAAACATTTCCGGAGTCACCTAGTGCAG,9540 fluorescence intensity (a.u.)
26,GAAAGTGGGAGAGAGAATAGGTTGGGGTGGTTGGTTTGGGCGGAGTCACCTAGTGCAG,14700 fluorescence intensity (a.u.)
27,GCCACCTTTTGTTCCGCAACCGCAATGATTTCTTCTTCTTCGGAGTCACCTAGTGCAG,14800 fluorescence intensity (a.u.)

row,Sequence,binding signal
1,GTTTTACTAGTGAATTTTCTTTTCTTTGCTTCGTTTAATGCGGAGTCACCTAGTGCAG,8930 fluorescence intensity (a.u.)
2,GGCTTGATTTCTTCTTTTTTCTAATTTTCATATGGCTATTCGGAGTCACCTAGTGCAG,9800 fluorescence intensity (a.u.)
3,CAGCAGCGGCGGCGGCGGCGGCGGCGGGGTGGTGGAACCTCGGAGTCACCTAGTGCAG,9080 fluorescence intensity (a.u.)
4,CCATGTATCACACTCCGTTCATATATTCCTGGGCTGTATTCGGAGTCACCTAGTGCAG,8450 fluorescence intensity (a.u.)
5,CCCATCACCACTCTGCCCACATCCCGGCGTCGCTTCGTGTCGGAGTCACCTAGTGCAG,9120 fluorescence intensity (a.u.)
6,TTTTTTTTTCATCGATGCTTATTTTTTCAGCCTTTACTTTCGGAGTCACCTAGTGCAG,8640 fluorescence intensity (a.u.)
7,GACTCTTGCGATTCCCTCTGTTGAACTTGTTCGTTCTCCTCGGAGTCACCTAGTGCAG,10600 fluorescence intensity (a.u.)
8,TTTTTAGTACATGTTTGACCGTTCGTCTTATTCAAAAAATCGGAGTCACCTAGTGCAG,10700 fluorescence intensity (a.u.)
9,GTCCGTCTTGTTTTCTCCTGCGTCACAATTGTCCCGTATTCGGAGTCACCTAGTGCAG,18500 fluorescence intensity (a.u.)
10,GTGGTGGTGGTGGTGGTGGTGGCGGCGGCGGCCGGCCATGCGGAGTCACCTAGTGCAG,20000 fluorescence intensity (a.u.)
11,TGTTTGCACCTTATTACGGTTCTGCGCGCTCTCTCTCTCGCGGAGTCACCTAGTGCAG,8560 fluorescence intensity (a.u.)
12,GGGGAGGCGGGGTGGCGGGAGGGAAGGCGGCGGCGGCGCCCGGAGTCACCTAGTGCAG,12700 fluorescence intensity (a.u.)
13,TTGTGTTTGGGCGGGAGAATTTTTGGGGATAGATTTGCGCCGGAGTCACCTAGTGCAG,18500 fluorescence intensity (a.u.)
14,TAGTGTTGGTTTGATTTTTATATCACTAGAGATGAACTAACGGAGTCACCTAGTGCAG,8560 fluorescence intensity (a.u.)
15,GGTGCGGCGGTGGGCGGCATGGAGATGGGGAGAGGAGGCGCGGAGTCACCTAGTGCAG,10600 fluorescence intensity (a.u.)
16,CTCCGTCGCTGACTGCAACCTCCACCCACACGGCACCCATCGGAGTCACCTAGTGCAG,8090 fluorescence intensity (a.u.)
17,ACGCCGTTGACTTTTTTAAACATGTTTAACCGTTCATCTTCGGAGTCACCTAGTGCAG,47400 fluorescence intensity (a.u.)
18,GAGTTTTCCGTGTGGAGGGTGTGGATTTTTTCGTGTGTTCCGGAGTCACCTAGTGCAG,15500 fluorescence intensity (a.u.)
19,ATTTGTCTCTTTCGCGTCGTCTCTAACCTAACGTCCCAGACGGAGTCACCTAGTGCAG,13100 fluorescence intensity (a.u.)
20,ACGGCATCAAATCTCTGTTTGTACATGTGCCCCTGTTCTTCGGAGTCACCTAGTGCAG,9440 fluorescence intensity (a.u.)
21,ATCGTCCTCTGCACCTGCACACATCATCACTGGGACAACCCGGAGTCACCTAGTGCAG,8140 fluorescence intensity (a.u.)
22,TTCTTTTGTTGTGTGGGTGTATGTTTTGGTTATGTGCATTCGGAGTCACCTAGTGCAG,8810 fluorescence intensity (a.u.)
23,CTTTGCTCACTCTTTCTTTTCTCTTCAGGTCTCCATTCTTCGGAGTCACCTAGTGCAG,12200 fluorescence intensity (a.u.)
24,GTTCTCACACTTCAGATTGTTATGTTTGGCTATGCTGTCTCGGAGTCACCTAGTGCAG,9600 fluorescence intensity (a.u.)
25,TTACTCTACTCATTTAGCTTTTGGTTGGTTGGTTCCCTTCCGGAGTCACCTAGTGCAG,14400 fluorescence intensity (a.u.)
26,TGAATTGGGAAATTTCGGTGTTTTTTTTCTTCTTTTTTTTCGGAGTCACCTAGTGCAG,8740 fluorescence intensity (a.u.)
27,CGCACCGTCGACTAGTCCCGTCCCGTCGCGCCGTTGCCTTCGGAGTCACCTAGTGCAG,8590 fluorescence intensity (a.u.)
